# Source: PubChem BioAssay (National Center for Advancing Translational Sciences (NCATS))
# HP1b chromo inh – HP1-beta chromodomain-methylated histone interaction inhibition | P83916 | AlphaScreen HP1-beta / biotin-H3K9me3 peptide binding | Potency, µM (highest dose often 114 µM), for the others: at the top dose activity change, negative = inhibition, actives largely listed as inhibitors | 0.56% of 390,000 active | AID 540317; note: potency is the fitted concentration of half-maximal effect; nearly all actives have a fitted effect of over 70% in size
# Target sequence (P83916 whole entry, looked up): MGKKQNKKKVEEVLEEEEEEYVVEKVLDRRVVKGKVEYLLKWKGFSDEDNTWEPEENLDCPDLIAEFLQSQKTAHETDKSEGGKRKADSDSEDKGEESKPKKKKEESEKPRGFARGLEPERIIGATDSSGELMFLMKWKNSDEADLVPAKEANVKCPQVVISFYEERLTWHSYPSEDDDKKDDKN
#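 HP1-beta protein (50 nM final) preincubated 30 min at room temperature with biotinylated H3(1-18)K9me3 peptide (50 nM) in PBS pH 7.4, 0.01% Tween-20, then compound added for 30 min. AlphaScreen streptavidin donor/nickel chelate acceptor beads (10 ug/mL final), 30 min dark, luminescence read.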
# CtBP-E1A inh – inhibitors of CtBP/E1A interaction | AlphaScreen GST-E1A/His-CtBP binding, 1536-well; stronger effect = lower value | activity change, % (concentration not given with the values) | 0.49% of 340,000 active | AID 651724; in the data active = activity change below about -65%; inconclusive = mostly about -30% to -63%; note: % is set by controls: 0 for no effect and ±100 for the full control effect
#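 Homogeneous bead-based format: GST-tagged E1A captured on glutathione donor beads, His-tagged CtBP on nickel acceptor beads; compounds precede bead addition by 2 h at 37 °C.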
# G9a block – blocks human histone lysine methyltransferase G9a; Potency, µM (highest dose often 102 µM), inactives show top-dose activity, negative = inhibition, most hits filed as inhibitors; AID 504332; Q96KQ7; G9a H3K9 monomethylation, AlphaScreen, 2 h; 8.8% of 350,000 active; note: potency is the fitted concentration of half-maximal effect; % is set by controls: 0 for no effect and ±100 for the full control effect; nearly all actives have a fitted effect of over 75% in size
# Target sequence (Q96KQ7 913-1193 limits assumed): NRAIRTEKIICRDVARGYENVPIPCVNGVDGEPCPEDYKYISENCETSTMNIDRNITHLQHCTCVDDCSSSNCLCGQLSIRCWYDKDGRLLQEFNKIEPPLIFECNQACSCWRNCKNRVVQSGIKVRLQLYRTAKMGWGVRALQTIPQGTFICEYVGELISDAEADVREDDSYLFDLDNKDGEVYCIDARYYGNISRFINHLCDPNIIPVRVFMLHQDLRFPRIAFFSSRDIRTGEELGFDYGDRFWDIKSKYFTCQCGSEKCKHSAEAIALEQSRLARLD
#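 AlphaScreen read-out: biotin-H3K9 peptide (500 nM) methylation by 20 nM enzyme with 20 uM SAM, 2 h at room temperature after 15 min compound preincubation; anti-monomethyl H3K9 antibody plus donor/acceptor beads, 10 min dark.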
# BAZ2B inh – BAZ2B (human) inhibition; 4.4% of 360,000 active; Potency, µM (titrated, usually from 114 µM), inactives show at the top dose activity change, negative = inhibition, actives largely listed as inhibitors; AlphaScreen BAZ2B-H3K14Ac peptide displacement; AID 504333; note: potency is the fitted concentration of half-maximal effect; % is set by controls: 0 for no effect and ±100 for the full control effect; nearly all actives have a fitted effect of over 60% in size
#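 AlphaScreen luminescence quantifies BAZ2B engagement of H3K14Ac peptide; the protein and biotinylated peptide are both at 50 nM final, buffer PBS pH 7.4 with 0.01% Tween-20, all steps at room temperature.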
# Six1-Eya2 blk – Six1/Eya2 interaction inhibition | Q15475+O00167 | AlphaScreen GST-Six1/His-Eya2 binding, biochemical; stronger effect = lower value | 0.56% of 360,000 active | activity change, % (test concentration not listed); in the data active = activity change below about -65%; inconclusive = mostly about -30% to -63%; note: % is set by controls: 0 for no effect and ±100 for the full control effect
#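 Compounds are tested against tagged Six1 and Eya2 proteins bridged by glutathione donor and nickel acceptor beads; after a one-hour incubation at 37 °C without light, AlphaScreen emission is recorded.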
# JMJD2A Tudor – inhibitors of human JMJD2A Tudor domain; 4.4% of 390,000 active; AlphaScreen JMJD2A-Tudor / H3K4me3 peptide binding; O75164; Potency, µM (highest dose often 114 µM), for the others: at the top dose activity change, negative = inhibition, actives largely listed as inhibitors; note: potency is the fitted concentration of half-maximal effect; % is set by controls: 0 for no effect and ±100 for the full control effect; nearly all actives have a fitted effect of over 50% in size
# Starred values were filed as active, the others as inactive; ? = inconclusive; · = no result given; [ ] = dose if it differs, or a comment. The list is not random: actives were taken first. Their share in the collection is about 10%. Unless noted, calls come from the whole dose curve; as a rule, active = well fitted inhibition curve with a large enough effect; inconclusive = small, poorly fitted or top-dose-only effect; inactive = no such curve, though single readings can be large or run the other way.
SMILES,HP1b chromo inh,CtBP-E1A inh,G9a block,BAZ2B inh,Six1-Eya2 blk,JMJD2A Tudor
Cc1ccc(NC(=O)c2cnc3cc(C)ccn3c2=O)c(C)c1,30.3%,·,-0.1%[59 µM],1.7%,·,-2.5%
COc1cc(C)ccc1S(=O)(=O)NC(=O)Cn1nnc(COc2ccc3c(c2)CCCC3)c1C,·,0.1,·,·,-1.2,·
O=C(CNc1ccc(F)cc1)N/N=C/c1c(O)ccc2ccccc12,24.7%,?,-4.0%,-11.3%,-15.7,-16.0%
Cc1ccc(N2C(=O)CC(Cc3ccc(Cl)cc3)C2=O)cc1 (stereo unspecified),12.3%,-7.0,60.9%,-1.9%,23.5,6.8%
COc1ccccc1NC(=O)N1C2CCCC1CC(NC(=O)c1ccccc1)C2 (stereo unspecified),22.3%,13.4,-11.4%[59 µM],-17.3%,-2.2,-14.9%
CN(Cc1c(O)ccc2c1oc(=O)c1ccccc12)C1CCCCC1,?,-2.4,?,5.62µM*,-1.1,3.98µM*
COc1cccc(/C=C2\SC(=S)N(CCC(=O)Nc3ccc(O)cc3)C2=O)c1,12.9%,-16.5,19.8%,-31.5%,-0.2,-17.3%
Cc1sc2ncnc(N3CCC(C(=O)Nc4ccc(Cl)cc4Cl)CC3)c2c1C,19.2%,1.9,56.2µM*,-1.5%,-8.2,-10.1%
CN(C)S(=O)(=O)c1cccc(NC(=O)CNC2CCCCC2)c1,?,·,50.1µM*,?,-2.7,22.4µM*
COc1cccc2cc(C(=O)NCCN3CCOCC3)oc12,30.4%,-2.3,44.7µM*,-24.0%,-0.2,-5.1%
CCn1c(SCC(=O)c2cc(OC)ccc2OC)nnc1C1CC1,25.7%,3.0,50.1µM*,2.1%,-0.9,-19.5%
Cc1ccc2c(Cl)c(C(=O)NCC3CCCO3)sc2c1 (stereo unspecified),12.2%,-0.3,8.2%,-1.5%,-2.3,-9.5%
CCCc1nn2c(=O)cc(COC(=O)c3cccc(NC(=O)c4ccc(OCC)cc4)c3)nc2s1,19.5%,·,-3.9%[12.7 µM],-7.3%,·,-13.2%
CC1CCN(C(=O)COc2ccc(Nc3ccccc3)cc2)CC1,-19.6%,-20.0,50.1µM*,-38.8%,-20.0,?
O=C(CSc1ncc(-c2ccccc2)[nH]1)Nc1ccc(Cl)cc1,-1.2%,·,?,-33.8%,·,?
CC(=O)c1cccc(NC(=S)NC(=O)Cc2ccccc2)c1,54.0%,4.7,22.4µM*,?,-9.6,-3.4%
C=CCOc1c(Br)cc(CNn2cn[nH]c2=S)cc1OC,21.6%,-16.1,-130.9%[59 µM],-10.9%,3.1,79.4µM*
O=C(O)CSC1CC(=O)N(c2cccc(Cl)c2)C1=O (stereo unspecified),20.9%,-2.6,-14.9%[59 µM],17.0%,-0.1,-25.7%
O=C(O)c1cccc(NC(=S)NC(NC(=O)c2cccc([N+](=O)[O-])c2)C(Cl)(Cl)Cl)c1 (stereo unspecified),6.8%,-19.4,50.1µM*,-38.4%,?,-22.5%
C=CCOc1c(Br)cc(CNn2nnnc2N)cc1OCC,34.9%,-3.2,-41.6%[59 µM],2.8%,-9.1,9.9%
CC(C)(C)NC(=O)CCN(/N=C/c1ccc([N+](=O)[O-])o1)C1=NS(=O)(=O)c2ccccc21,7.4%,-74.1*,1.5%[59 µM],2.9%,-87.5*,-10.9%
CCC(=O)C1=C(c2ccc(OC)c(OC)c2)N(C(=O)CC)n2c(CC)nnc2S1,37.9%,·,17.0%[59 µM],-23.0%,·,-12.3%
CC(C)C(C)N(Cc1cccc(C(=O)O)c1)C(=O)c1ccc2ccccc2n1 (stereo unspecified),66.5%,6.7,·,·,1.5,2.3%
C#C[C@]1(O)CC[C@H]2[C@@H]3CCC4=CC(=O)CC[C@@H]4[C@H]3CC[C@@]21C,9.0%,6.2,·,·,1.2,-12.2%
CCn1c(-c2cc(-c3cc(OC)ccc3OC)nc3ccccc23)n[nH]c1=S,28.0%,-4.6,3.55µM*,?,-0.2,20µM*
